Our source for the outcome and AC50 values is PubChem BioAssay (EPA / NIEHS).

“And” between values parts separate entries of the source, which are not always exact repeats. Identical values can stand only once. Records with an inconclusive call do not appear. More than one record can exist for a structure, and the calls need not agree. The source made the active and inactive calls. Rule for the calls, unless noted: active = hit-call score of the fitted dose curve at least 0.9, where 1 is the maximum; inactive = score below 0.9.

The target in test [1] is Estrogen receptor (Homo sapiens) (UniProt P03372). Briefly: OT_ERa_GFPERaERE_0120: Odyssey Thera (OT) 2-hour HeLa Transcription Induction Assay for Estrogen Receptor (AID 2283382; active = hit-call score of the fitted dose curve at least 0.9, where 1 is the maximum). The procedure, abridged:
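Measures ESR1 pathway reporter gain-of-signal in HeLa cells after a 2-hour treatment, detected as fluorescent protein induction by microscopy, DMSO as baseline.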

For test [2], the target named is Bile acid receptor (Homo sapiens) (UniProt Q96RI1). Briefly: OT_FXR_FXRSRC1_0480: Odyssey Thera (OT) 8-hour HEK293T Protein-Complementation Assay for Farnesoid X receptor/SRC-1 Co-activator (AID 2283383; active = hit-call score of the fitted dose curve at least 0.9, where 1 is the maximum). A digest of the protocol:
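Co-activator recruitment to FXR was measured in living HEK293T cells, where interaction of the two fused partners restored an active fluorescent reporter. Signal gain after 8 h treatment was referenced to DMSO.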

The target is the same in test [3]. Briefly: OT_FXR_FXRSRC1_1440: Odyssey Thera (OT) 24-hour HEK293T Protein-Complementation Assay for Farnesoid X receptor/SRC-1 Co-activator (AID 2283384; active = hit-call score of the fitted dose curve at least 0.9, where 1 is the maximum). The procedure, abridged:
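Cell-based binding reporter: interaction of FXR with SRC-1 brings reporter fragments together, giving a fluorescence signal read 24 h after dosing of HEK293T cells.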

In test [4] the target is Peroxisome proliferator-activated receptor gamma (Homo sapiens) (UniProt P37231). As to the kind of experiment: OT_PPARg_PPARgSRC1_0480: Odyssey Thera (OT) 8-hour Protein-Complementation Assay for Peroxisome Proliferator-activated Receptor Gamma / SRC-1 Co-activator (AID 2283387; active = hit-call score of the fitted dose curve at least 0.9, where 1 is the maximum;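 note: nuclear to cytoplasmic split Venus YFP fluorescence ratio reporting PPARg SRC-1 interaction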). The procedure, abridged: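 HEK293T transiently transfected with PPARg and SRC-1 fused to Venus YFP fragments, compounds 8 h at 37C. Fixed, Draq5-stained cells imaged; nuclear/cytoplasmic 488 nm fluorescence ratio over at least 350 cells per image; gain fitted versus DMSO.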
Chain of Peroxisome proliferator-activated receptor gamma (Homo sapiens) (P37231 whole entry, looked up, the tested form may be a part): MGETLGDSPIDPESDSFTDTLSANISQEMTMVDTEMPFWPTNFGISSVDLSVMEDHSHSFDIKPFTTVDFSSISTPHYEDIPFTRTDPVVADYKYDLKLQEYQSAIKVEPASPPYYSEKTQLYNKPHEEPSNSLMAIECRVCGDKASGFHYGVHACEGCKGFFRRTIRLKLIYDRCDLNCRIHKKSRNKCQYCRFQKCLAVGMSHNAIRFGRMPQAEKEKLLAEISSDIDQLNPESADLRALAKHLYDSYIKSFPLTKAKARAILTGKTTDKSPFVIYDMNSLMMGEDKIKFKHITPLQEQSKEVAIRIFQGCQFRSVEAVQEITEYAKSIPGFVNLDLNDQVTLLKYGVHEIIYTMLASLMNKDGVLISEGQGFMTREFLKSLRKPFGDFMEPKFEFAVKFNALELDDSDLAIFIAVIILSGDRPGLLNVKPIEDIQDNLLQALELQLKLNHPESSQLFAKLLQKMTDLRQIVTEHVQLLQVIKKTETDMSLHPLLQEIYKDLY

Test [5] shares this target. As to the kind of experiment: OT_PPARg_PPARgSRC1_1440: Odyssey Thera (OT) 24-hour Protein-Complementation Assay for Peroxisome Proliferator-activated Receptor Gamma/ SRC-1 Co-activator (AID 2283388; active = hit-call score of the fitted dose curve at least 0.9, where 1 is the maximum). The procedure, abridged: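 Protein-fragment complementation between PPARg and coactivator SRC-1 was measured by fluorescence imaging in transiently transfected HEK293T cells after 24 h treatment. Signal was quantified as N/C ratio in the 488 nm channel, with DMSO as negative control.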

Read-out in test [6]: Tumor necrosis factor receptor superfamily member 6 (Homo sapiens) (UniProt P25445)
As to the kind of experiment: LTEA_HepaRG_FAS: Life Technologies and Expression Analysis (LTEA) Assay for Fas cell surface death receptor (FAS) using HepaRG (AID 2283447). Conditions: mRNA level, 48 h; actives raise or lower the signal. A digest of the protocol:
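Differentiated human HepaRG cells, pre-cultured 48 h, were exposed in duplicate for 48 h to 8-point half-log concentrations (top 100 uM, 0.5% DMSO) in serum-free induction medium; FAS mRNA measured by qRT-PCR, normalized to ACTB/GAPDH/POLR2A, bidirectional fit versus DMSO.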

Read-out in test [7]: Fatty acid synthase (Homo sapiens) (UniProt P49327)
As to the kind of experiment: LTEA_HepaRG_FASN: Life Technologies and Expression Analysis (LTEA) Assay for Fatty Acid Synthase (FASN) using HepaRG (AID 2283448). Conditions: mRNA level, 48 h; actives raise or lower the signal. A digest of the protocol:
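Transcript-level assay: HepaRG liver cells are treated for 48 h across an eight-point range topping at 100 uM, and FASN mRNA, normalized to three housekeeping genes, is compared with DMSO controls in both directions.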

Read-out in test [8]: Cyclin Dependent Kinase Inhibitor 1A (CDKN1A), CDKN1A (gene 1026)
Briefly: LTEA_HepaRG_CDKN1A: Life Technologies and Expression Analysis (LTEA) Assay for Cyclin Dependent Kinase Inhibitor 1A (CDKN1A) using HepaRG (AID 2283450). As to conditions: mRNA level, 48 h; actives raise or lower the signal. A digest of the protocol: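 Read-out is CDKN1A mRNA by TaqMan qRT-PCR, normalized to three housekeeping genes and fitted in both directions against the DMSO baseline. Human HepaRG cells were treated 48 h with test chemicals up to 100 uM in half-log steps, 0.5% DMSO.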

Read-out in test [9]: Cyclin D1 (CCND1), CCND1 (gene 595)
Briefly: LTEA_HepaRG_CCND1: Life Technologies and Expression Analysis (LTEA) Assay for Cyclin D1 (CCND1) using HepaRG (AID 2283451).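 For AC50: TaqMan qRT-PCR transcript level normalised to ACTB GAPDH and POLR2A housekeeping genes.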 As to conditions: mRNA level, 48 h; actives raise or lower the signal. A digest of the protocol: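 HepaRG plated 48 h, medium switched to serum-free induction medium, chemicals added in duplicate (top 100 uM, half-log steps, 0.5% DMSO) for 48 h, cells lysed, RNA measured by TaqMan qRT-PCR.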

Test [10] is described as follows: CEETOX_H295R_11DCORT: CeeTox H295R High-throughput Steroidogenesis Assay for 11-Deoxycortisol (11DCORT) (AID 2283432).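 For AC50: 11-deoxycortisol secreted into the medium measured by LC-MS/MS.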 As to conditions: actives raise or lower the signal. The procedure, abridged: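 H295R cells prestimulated 48 h with 10 uM forskolin, then exposed 48 h to chemical in 0.1% DMSO. 11-Deoxycortisol in medium quantified by HPLC-MS/MS after MTBE extraction; bidirectional fit versus DMSO. MTT viability read in same wells.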

Test [11] in a line: CEETOX_H295R_OHPREG: CeeTox H295R High-throughput Steroidogenesis Assay for OH-Pregnenolone (OHPREG) (AID 2283434). As to conditions: actives raise or lower the signal. A digest of the protocol:
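Human adrenal H295R cells were prestimulated 48 h with 10 uM forskolin, then exposed 48 h to chemical in 0.1% DMSO. Medium 17alpha-hydroxypregnenolone was quantified by HPLC-MS/MS after MTBE extraction; bidirectional fitting versus DMSO baseline.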

A short description of test [12]: CEETOX_H295R_OHPROG: CeeTox H295R High-throughput Steroidogenesis Assay for OH-Progesterone (OHPROG) (AID 2283435).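 For AC50: 17alpha-hydroxyprogesterone secreted into medium measured by HPLC-MS/MS.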 Conditions: actives raise or lower the signal. The procedure, abridged:
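Secreted 17alpha-hydroxyprogesterone is read by tandem MS from media of forskolin-primed H295R cells dosed with chemical for 48 h. Activity is fitted in both directions against DMSO baseline; cytotoxic concentrations are re-tested diluted.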

Test [13] is described as follows: CEETOX_H295R_ANDR: CeeTox H295R High-throughput Steroidogenesis Assay for Androstenedione (ANDR) (AID 2283436). Conditions: actives raise or lower the signal. The procedure, abridged:
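H295R human adrenal cells (passages ≤10) were exposed to test chemicals for 48 h; androstenedione in medium was MTBE-extracted and quantified by HPLC-MS/MS against a 7-point standard curve. Bidirectional fitting used DMSO as baseline.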

A short description of test [14]: CEETOX_H295R_CORTIC: CeeTox H295R High-throughput Steroidogenesis Assay for Corticosterone (CORTIC) (AID 2283437).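 Note: corticosterone secreted into medium quantified by mass spectrometry.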 As to conditions: actives raise or lower the signal. The procedure, abridged:
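H295R cells were prestimulated 48 h with 10 uM forskolin, then exposed 48 h to test chemical in 0.1% DMSO. Medium corticosterone was MTBE-extracted and quantified by HPLC-MS/MS; bidirectional fit versus DMSO baseline.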

A short description of test [15]: CEETOX_H295R_CORTISOL: CeeTox H295R High-throughput Steroidogenesis Assay for Cortisol (AID 2283438).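 Note: cortisol secreted into medium quantified by LC-MS/MS.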 As to conditions: actives raise or lower the signal. The procedure, abridged:
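Human adrenocortical H295R cells (passage ≤10) received test chemicals for 48 h after forskolin priming. Secreted cortisol was measured by LC-MS/MS.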

The nature of test [16]: CEETOX_H295R_DOC: CeeTox H295R High-throughput Steroidogenesis Assay for DOC (AID 2283439). Conditions: actives raise or lower the signal. A digest of the protocol: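 Secreted DOC was quantified from H295R media by HPLC-MS/MS after 48 h chemical exposure following 48 h forskolin (10 uM) prestimulation. Values were fitted in both directions relative to DMSO, the negative control and baseline.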

Test [17] in a line: CEETOX_H295R_ESTRADIOL: CeeTox H295R High-throughput Steroidogenesis Assay for Estradiol (AID 2283440).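 Note: estradiol secreted into medium quantified by LC-MS/MS after dansyl derivatisation.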 As to conditions: actives raise or lower the signal. A digest of the protocol: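 Estradiol secreted into the medium was measured by tandem mass spectrometry after liquid-liquid extraction and dansylation. Human H295R cells had been forskolin-primed (10 uM, 48 h) before a 48 h chemical exposure with 0.1% DMSO.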

A short description of test [18]: CEETOX_H295R_ESTRONE: CeeTox H295R High-throughput Steroidogenesis Assay for Estrone (AID 2283441).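 Note: estrone secreted into medium measured by LC-MS/MS after dansyl derivatization.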 As to conditions: actives raise or lower the signal. The procedure, abridged: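 H295R cells; 48 h forskolin (10 uM) prestimulation; 48 h compound exposure, 0.1% DMSO final. Medium estrone: MTBE extraction, dansyl derivatization, HPLC-MS/MS. Bidirectional fit vs DMSO.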

Test [19] is described as follows: CEETOX_H295R_PROG: CeeTox H295R High-throughput Steroidogenesis Assay for Progesterone (PROG) (AID 2283442).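 For AC50: human H295R adrenal cells primed with 10 µM forskolin before dosing; progesterone secreted into medium by H295R cells measured by HPLC-MS/MS.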 As to conditions: actives raise or lower the signal. The procedure, abridged:
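Steps: seed H295R cells and let them adhere overnight; prime 48 h with 10 uM forskolin; dose with compound in DMSO at 0.1% final for 48 h; extract medium steroids with MTBE; measure progesterone by LC-MS/MS. MTT viability was run in the same wells.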

Read-out in test [20]: Cyclin D2 (CCND2), CCND2 (gene 894)
As to the kind of experiment: LTEA_HepaRG_CCND2: Life Technologies and Expression Analysis (LTEA) Assay for Cyclin D2 (CCND2) using HepaRG (AID 2283449).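 Note: CCND2 transcript measured by TaqMan qRT-PCR and normalised to three housekeeping genes.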 Conditions: mRNA level, 48 h; actives raise or lower the signal. The procedure, abridged:
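Differentiated human HepaRG cells were exposed for 48 h in serum-free induction medium to eight half-log concentrations topping at 100 uM (0.5% DMSO vehicle). CCND2 mRNA was quantified by TaqMan qRT-PCR, normalised to ACTB, GAPDH and POLR2A, and fitted bidirectionally against DMSO.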

Chain of Bile acid receptor (Homo sapiens) (Q96RI1 whole entry, looked up, the tested form may be a part): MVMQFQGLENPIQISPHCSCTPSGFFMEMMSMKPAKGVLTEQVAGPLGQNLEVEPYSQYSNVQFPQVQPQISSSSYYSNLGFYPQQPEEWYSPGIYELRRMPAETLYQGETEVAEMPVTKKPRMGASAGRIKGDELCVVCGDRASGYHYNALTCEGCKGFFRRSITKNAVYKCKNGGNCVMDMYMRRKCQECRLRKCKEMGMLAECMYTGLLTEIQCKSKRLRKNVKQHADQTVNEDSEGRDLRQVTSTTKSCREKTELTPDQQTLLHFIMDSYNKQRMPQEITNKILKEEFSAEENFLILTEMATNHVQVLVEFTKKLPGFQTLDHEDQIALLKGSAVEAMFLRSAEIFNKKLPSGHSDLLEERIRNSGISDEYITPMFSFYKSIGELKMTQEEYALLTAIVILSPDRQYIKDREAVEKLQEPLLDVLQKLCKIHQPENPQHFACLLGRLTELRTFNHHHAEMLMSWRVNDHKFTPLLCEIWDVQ
Chain of Fatty acid synthase (Homo sapiens) (P49327 whole entry, looked up): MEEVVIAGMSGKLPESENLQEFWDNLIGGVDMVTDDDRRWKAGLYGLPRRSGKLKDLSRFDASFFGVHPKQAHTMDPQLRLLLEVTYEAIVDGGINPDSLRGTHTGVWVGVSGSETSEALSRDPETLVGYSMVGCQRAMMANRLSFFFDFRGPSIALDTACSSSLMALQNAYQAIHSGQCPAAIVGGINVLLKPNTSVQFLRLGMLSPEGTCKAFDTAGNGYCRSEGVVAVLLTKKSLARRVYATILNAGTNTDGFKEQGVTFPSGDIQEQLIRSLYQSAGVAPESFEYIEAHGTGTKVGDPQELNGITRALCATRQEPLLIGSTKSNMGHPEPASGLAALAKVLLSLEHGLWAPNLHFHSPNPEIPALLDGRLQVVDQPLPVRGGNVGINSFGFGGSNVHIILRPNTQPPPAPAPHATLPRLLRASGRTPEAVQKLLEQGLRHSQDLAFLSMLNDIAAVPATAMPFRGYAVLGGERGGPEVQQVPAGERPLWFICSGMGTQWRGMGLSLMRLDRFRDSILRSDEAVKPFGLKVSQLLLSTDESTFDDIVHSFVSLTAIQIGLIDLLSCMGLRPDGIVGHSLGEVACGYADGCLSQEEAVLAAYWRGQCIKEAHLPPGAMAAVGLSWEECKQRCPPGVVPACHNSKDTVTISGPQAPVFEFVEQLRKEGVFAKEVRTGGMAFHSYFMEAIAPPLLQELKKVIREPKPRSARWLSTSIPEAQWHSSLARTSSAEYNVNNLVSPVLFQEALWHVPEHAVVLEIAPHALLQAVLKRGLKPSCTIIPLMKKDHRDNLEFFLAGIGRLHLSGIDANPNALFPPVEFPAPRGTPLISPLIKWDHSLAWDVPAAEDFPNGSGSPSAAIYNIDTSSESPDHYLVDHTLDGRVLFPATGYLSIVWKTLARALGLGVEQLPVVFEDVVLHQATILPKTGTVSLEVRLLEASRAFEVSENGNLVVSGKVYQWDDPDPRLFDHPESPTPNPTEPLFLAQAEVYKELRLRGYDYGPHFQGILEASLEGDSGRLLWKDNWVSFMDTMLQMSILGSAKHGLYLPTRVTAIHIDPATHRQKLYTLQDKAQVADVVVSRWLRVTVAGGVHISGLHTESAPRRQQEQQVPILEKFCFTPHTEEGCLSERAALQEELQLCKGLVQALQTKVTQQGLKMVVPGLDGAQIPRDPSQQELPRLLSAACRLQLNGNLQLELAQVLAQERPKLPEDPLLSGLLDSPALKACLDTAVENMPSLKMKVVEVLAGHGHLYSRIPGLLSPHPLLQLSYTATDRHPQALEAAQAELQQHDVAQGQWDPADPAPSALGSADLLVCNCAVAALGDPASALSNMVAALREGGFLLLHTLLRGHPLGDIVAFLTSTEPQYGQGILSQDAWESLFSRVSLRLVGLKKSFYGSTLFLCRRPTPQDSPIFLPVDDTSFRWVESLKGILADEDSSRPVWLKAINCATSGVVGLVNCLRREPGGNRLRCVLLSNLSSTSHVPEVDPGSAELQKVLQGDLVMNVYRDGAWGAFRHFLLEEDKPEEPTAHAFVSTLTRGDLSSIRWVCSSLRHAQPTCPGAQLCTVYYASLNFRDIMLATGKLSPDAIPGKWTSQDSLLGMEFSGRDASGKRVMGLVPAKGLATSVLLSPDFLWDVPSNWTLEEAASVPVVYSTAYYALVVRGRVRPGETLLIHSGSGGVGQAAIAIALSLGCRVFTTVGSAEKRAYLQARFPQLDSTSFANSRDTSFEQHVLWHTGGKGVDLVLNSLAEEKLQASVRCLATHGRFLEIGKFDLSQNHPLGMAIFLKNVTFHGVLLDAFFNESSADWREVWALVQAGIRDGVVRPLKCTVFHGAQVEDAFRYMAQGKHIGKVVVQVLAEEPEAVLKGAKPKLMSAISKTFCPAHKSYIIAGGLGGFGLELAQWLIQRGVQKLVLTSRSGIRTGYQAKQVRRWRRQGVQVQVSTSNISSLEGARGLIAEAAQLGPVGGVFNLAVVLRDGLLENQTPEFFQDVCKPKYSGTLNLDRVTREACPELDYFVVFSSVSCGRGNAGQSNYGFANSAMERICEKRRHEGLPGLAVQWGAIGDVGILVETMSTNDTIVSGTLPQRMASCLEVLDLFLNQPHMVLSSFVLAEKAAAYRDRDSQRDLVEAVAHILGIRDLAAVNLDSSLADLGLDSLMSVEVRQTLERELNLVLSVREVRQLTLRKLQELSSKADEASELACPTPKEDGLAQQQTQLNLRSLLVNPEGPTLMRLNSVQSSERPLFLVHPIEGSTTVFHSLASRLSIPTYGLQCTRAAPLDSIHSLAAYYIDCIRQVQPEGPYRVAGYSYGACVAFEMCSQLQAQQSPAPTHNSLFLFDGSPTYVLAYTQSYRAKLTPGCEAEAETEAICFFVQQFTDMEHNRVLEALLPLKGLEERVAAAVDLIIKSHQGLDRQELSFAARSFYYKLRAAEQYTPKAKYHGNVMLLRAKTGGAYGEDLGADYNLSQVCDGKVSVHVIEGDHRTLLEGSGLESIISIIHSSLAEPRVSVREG
Chain of Estrogen receptor (Homo sapiens) (P03372 whole entry, looked up): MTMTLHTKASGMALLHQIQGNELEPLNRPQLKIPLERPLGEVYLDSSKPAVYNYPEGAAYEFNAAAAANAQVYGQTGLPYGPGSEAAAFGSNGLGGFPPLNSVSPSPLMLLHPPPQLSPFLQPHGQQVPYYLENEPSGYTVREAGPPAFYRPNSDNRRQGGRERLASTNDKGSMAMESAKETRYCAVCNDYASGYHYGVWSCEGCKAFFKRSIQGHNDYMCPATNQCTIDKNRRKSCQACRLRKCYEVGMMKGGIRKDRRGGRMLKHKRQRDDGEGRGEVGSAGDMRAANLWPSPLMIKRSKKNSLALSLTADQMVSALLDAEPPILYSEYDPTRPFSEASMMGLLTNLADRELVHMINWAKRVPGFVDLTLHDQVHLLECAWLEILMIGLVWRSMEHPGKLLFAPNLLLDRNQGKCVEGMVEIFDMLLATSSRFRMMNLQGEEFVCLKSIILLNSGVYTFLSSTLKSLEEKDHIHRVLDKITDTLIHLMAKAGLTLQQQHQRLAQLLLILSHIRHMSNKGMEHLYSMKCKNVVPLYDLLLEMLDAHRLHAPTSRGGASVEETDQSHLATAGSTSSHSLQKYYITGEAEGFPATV

`CC1(c2ccc(Oc3ccccc3)cc2)OC(=O)N(Nc2ccccc2)C1=O` (stereo not drawn): the call in test [1], in [4], in test [5] and in test [9] was inactive. In addition, the concentration at half-maximal activity (AC50) (in general, the concentration giving half of the maximal activity seen) was 1.94 µM (active) in test [2]; 1.68 µM (active) in test [3]; 1.02 µM (active) in test [6]; 42.4 µM (active) in [7]; 9.7 µM (active) in [8].
In the case of `O=[N+]([O-])c1c(Cl)c(Cl)c(Cl)c(Cl)c1Cl`, the compound was classed as inactive in test [1], in [4], in test [5], in [10], in test [11] and in test [12]. Moreover, the result in [13], in test [14], in test [15], in test [16], in test [17] and in [18] was inactive. Further, the result in test [19], in test [6], in test [7], in [20] and in [8] was inactive. For the same compound, in test [9], the AC50 was 50 µM (active).
Regarding `CCC(C)(C)C(=O)OC1=C(c2ccc(Cl)cc2Cl)C(=O)OC12CCCCC2`, the compound was called inactive in test [1], in [4], in [11], in [13], in test [14] and in test [15]. Also, the call in [17], in test [18], in test [6], in test [20], in test [8] and in [9] was inactive. Besides, the half-maximal activity concentration (AC50) in [2] is 47.5 µM (active); in test [3] it was 41 µM (active); in test [4] it was 16 µM (active); in [5] it was 38.7 µM (active) and 50 µM (active); in test [10], 1.11 µM (active); in [12], 2.29 µM (active). In addition, the values for the AC50 in [16], in test [19] and in test [7] were 0.739 µM (active), 0.593 µM (active) and 15.1 µM (active), respectively.
`CN1CSC(=S)N(C)C1`: the call in test [1], in test [2], in test [3], in test [4], in [5] and in test [6] was inactive. For the same compound, the compound was classed as inactive in test [7], in test [20], in test [8] and in test [9].
For `O=[N+]([O-])/N=C1\NCCN1Cc1ccc(Cl)nc1`, the outcome in test [1], in [2], in test [3], in test [4], in test [5] and in test [10] was inactive. Moreover, the call in test [11], in [12], in test [13], in test [14], in test [15] and in [16] was inactive. Besides, the result in [17], in [18], in test [19], in test [6], in test [20] and in test [9] was inactive. The values for the AC50 in [7] and in [8] were 20.6 µM (active) and 12.2 µM (active), respectively.
